Hits are enriched below; roughly 2.7% of the tested compounds scored in any of these assays.
TGFb SMAD3 inh: blocks TGF-b signaling; 410,000 compounds, 1.2% hits; Potency, µM (highest dose often 46.1 µM), most hits filed as inhibitors; HepG2 CAGA-GFP TGF-b/SMAD3 reporter, GFP fluorescence, 18 h; TGF-beta stimulated, 500 pg/mL final; also: nearly all actives have a fitted effect of over 65% in size
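TGF-beta reporter screen: HEPG2 CAGA-GFP, 1% FBS, 500 pg/mL TGF-beta final, 18 h; per-cell GFP summed per well; curves fitted and categorized by class.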
ATXN2 expr inh: inhibitors of ATXN2 expression; HEK-293 ATXN2-luciferase reporter, luminescence, 24 h; Potency, µM (top dose mostly 57 µM), usual class: inhibitors; 360,000 compounds, 0.72% hits; AID 1745845; also: nearly all actives have a fitted effect of over 55% in size
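qHTS (up to 57 uM final) was run with 24 h compound exposure of reporter cells at 37 °C. Each well was multiplexed: SteadyGlo luminescence measured ATXN2-luciferase expression after a fluorogenic Gly-Phe-AFC viability readout (25 uM final).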
S2 tox: viability counter-screen for ATXN expression inhibitors; S2 cells (HEK-293 line with an ATXN2-luciferase reporter) viability, CellTiter-Fluor protease fluorescence, 24 h; Potency, µM (doses to about 56.7 µM), most hits filed as cytotoxic; 400,000 compounds, 0.49% hits; AID 651635; also: nearly all actives have a fitted effect of over 40% in size
HepG2 tox: HepG2 cytotoxicity, counter-screen for TGF-b inhibitors. HepG2 CAGA-GFP viability, ATP luminescence, 18 h. Potency, µM (titrated, usually from 46.1 µM), actives largely listed as cytotoxic. 410,000 compounds, 0.76% hits. AID 588856
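HepG2 CAGA-GFP cells (1000/well, DMEM with 1% FBS) received compound, then TGF-beta at 500 pg/mL final, and were incubated 18 hours at 37 degrees C. Viability was read by CellTiter-Glo luminescence. Media-only wells were set as complete cell-killing and DMSO as no toxicity.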
ALOX12 inh: inhibitors of human 12S-lipoxygenase ALOX12; P18054; purified 12hLO, xylenol orange hydroperoxide absorbance; Potency, µM (doses to about 108 µM), actives largely listed as inhibitors; 580,000 compounds, 1.1% hits; AID 1671190
Target sequence (P18054 whole entry, looked up): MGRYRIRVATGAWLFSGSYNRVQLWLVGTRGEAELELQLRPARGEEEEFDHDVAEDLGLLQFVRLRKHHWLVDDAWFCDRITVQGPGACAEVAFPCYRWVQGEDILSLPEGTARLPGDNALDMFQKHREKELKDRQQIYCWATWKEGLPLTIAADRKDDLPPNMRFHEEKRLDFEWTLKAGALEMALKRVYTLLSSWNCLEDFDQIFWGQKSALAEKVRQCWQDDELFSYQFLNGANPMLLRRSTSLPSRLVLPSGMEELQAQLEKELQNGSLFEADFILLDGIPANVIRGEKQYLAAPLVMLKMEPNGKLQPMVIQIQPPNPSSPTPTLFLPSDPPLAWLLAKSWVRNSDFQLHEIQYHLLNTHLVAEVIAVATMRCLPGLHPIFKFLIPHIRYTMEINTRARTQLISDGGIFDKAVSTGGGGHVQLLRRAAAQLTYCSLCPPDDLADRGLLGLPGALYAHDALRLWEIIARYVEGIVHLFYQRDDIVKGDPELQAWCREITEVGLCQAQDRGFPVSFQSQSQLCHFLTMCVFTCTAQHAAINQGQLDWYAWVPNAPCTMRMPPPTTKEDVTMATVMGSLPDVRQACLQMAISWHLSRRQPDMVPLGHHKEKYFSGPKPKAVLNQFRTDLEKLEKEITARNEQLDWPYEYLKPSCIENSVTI
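Purified human 12hLO at 150 nM in 25 mM Hepes, 0.01% Triton X-100, pH 7.0, preincubated 15 min at room temperature with compound. Reaction started with 40 uM arachidonic acid, 30 min at room temperature. Hydroperoxide measured by Fe-xylenol orange, 573/405 nm absorbance ratio.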
SK-N-SH 3D tox: SK-N-SH 3D spheroid viability loss. 65 compounds, 70% hits. Potency, µM (titrated, usually from 30.7 µM), usual class: inhibitors. SK-N-SH 3D spheroid viability, PI/Hoechst imaging, 72 h. shares compounds with ATXN2 expr inh
SJGBM2 3D viab: reduced viability of SJ-GBM2 3D spheroids, orthogonal test; Potency, µM (doses to about 30.7 µM), actives largely listed as inhibitors; 65 compounds, 80% hits; SJ-GBM2 3D spheroid viability, PI/Hoechst imaging, 72 h; AID 1347136; shares compounds with ATXN2 expr inh
Daoy spheroid: Daoy 3D spheroid viability loss. 65 compounds, 50% hits. Potency, µM (top dose mostly 30.7 µM), usual class: inhibitors. AID 1347137. shares compounds with ATXN2 expr inh. Daoy 3D spheroid viability, PI/Hoechst imaging, 72 h
TC32 3D casp: TC32 spheroid caspase-3/7 activation, orthogonal screen; shares compounds with ATXN2 expr inh; TC32 3D spheroids, caspase-3/7 fluorescence imaging, 24 h; Potency, µM (series often up to 30.7 µM), actives largely listed as inhibitors; 65 compounds, 30% hits
TC32 spheroid: kills TC32 spheroids in orthogonal 3D test | TC32 3D spheroid viability, PI/Hoechst imaging, 72 h | 65 compounds, 60% hits | shares compounds with ATXN2 expr inh | Potency, µM (doses to about 30.7 µM), most hits filed as inhibitors
MG63 3D tox: reduced viability of MG-63 (6-TG R) 3D spheroids, orthogonal test. MG-63 (6-TG R) 3D spheroid viability, PI/Hoechst imaging, 72 h. AID 1347140. 65 compounds, 50% hits. shares compounds with ATXN2 expr inh. Potency, µM (top dose mostly 30.7 µM), usual class: inhibitors
RD spheroid: reduced viability of RD 3D spheroids, orthogonal test. shares compounds with ATXN2 expr inh. RD rhabdomyosarcoma 3D spheroid viability, PI/Hoechst imaging, 72 h. Potency, µM (titrated, usually from 30.7 µM), most hits filed as inhibitors. 65 compounds, 50% hits. AID 1347141
Each line names hits and unclear results; the compound was inactive in the other large screens (follow-up assays come after a bar, where shown). Calls follow the shape of the dose curve; as a rule, active = well fitted curve in the direction sought with a large enough effect; inconclusive = small, poorly fitted or top-dose-only effect, or another doubt; inactive = no such curve, though single readings can be large; an effect the other way counts as inactive or inconclusive.

c1ccc2c(CN3CCNCC3)cccc2c1	ATXN2 expr inh inconclusive (no result: TGFb SMAD3 inh, S2 tox, HepG2 tox)
COC(=O)C1=CCCN(C)C1	ALOX12 inh inconclusive | SK-N-SH 3D tox 13µM | SJGBM2 3D viab inconclusive | Daoy spheroid inactive | TC32 3D casp inconclusive | TC32 spheroid 4.1µM | MG63 3D tox inactive | RD spheroid inactive
CCN(CC)CCN1Cc2ccccc2C1=N	none
CC(C)NC(=O)NC[C@H]1C[C@@H]2CCN1C[C@@H]2c1cc(-c2ccc(F)cc2)nn1C	none (no result: TGFb SMAD3 inh, ATXN2 expr inh, S2 tox, HepG2 tox)
Cc1[nH]nc2c1C(c1ccc(-c3cccc(Cl)c3)o1)SCC(=O)N2 (stereo not drawn)	none (no result: TGFb SMAD3 inh, ATXN2 expr inh, S2 tox, HepG2 tox)
OCC1CN(C2CCC2)CC12CCN(Cc1ccncc1)CC2 (stereo not drawn)	none (no result: TGFb SMAD3 inh, ATXN2 expr inh, S2 tox, HepG2 tox)
CN(C)[C@@H]1C(=O)C(C(N)=O)=C(O)[C@]2(O)C(=O)C3=C(O)c4c(O)cccc4[C@@](C)(O)[C@H]3[C@H](O)[C@@H]12	none (no result: TGFb SMAD3 inh, ATXN2 expr inh, HepG2 tox, ALOX12 inh)
O=[S+]1([O-])NC2(CCN(Cc3ccccn3)C2)CNc2ccccc21 (stereo not drawn)	none (no result: TGFb SMAD3 inh, ATXN2 expr inh, S2 tox, HepG2 tox)
O=C(Cc1ccccc1Cl)N1CCN(C2CCN(CCc3ccccc3)C2=O)CC1 (stereo not drawn)	none (no result: TGFb SMAD3 inh, ATXN2 expr inh, S2 tox, HepG2 tox)
CN1CCCCC1Cc1ccccc1 (stereo not drawn)	TGFb SMAD3 inh inconclusive (no result: ALOX12 inh)
CC(=O)Nc1ccc(S(=O)(=O)NC[C@H]2C[C@@H]3CCN2C[C@@H]3c2cc(-c3ccccc3)nn2C)cc1	none (no result: TGFb SMAD3 inh, ATXN2 expr inh, S2 tox, HepG2 tox)
CCCNC(=O)N1CC2CN(C(C)C)CC(C1)O2	none (no result: TGFb SMAD3 inh, ATXN2 expr inh, S2 tox, HepG2 tox)
COC(=O)c1ccc(CN2CCN(Cc3ccccc3)CC2)cc1	ALOX12 inh inconclusive
CN(C)CC/C=C1/c2ccccc2Sc2ccc(Cl)cc21	TGFb SMAD3 inh inconclusive, S2 tox inconclusive, ALOX12 inh inconclusive
Fc1ccc(C(OCCN2CCCC2)c2ccc(Br)cc2)cc1 (stereo not drawn)	TGFb SMAD3 inh inconclusive
COc1ccccc1N1CCN(C(=O)[C@H]2CN3CCC2C[C@@H]3Cn2cc(C(C)(C)O)nn2)CC1 (stereo partly drawn)	none (no result: TGFb SMAD3 inh, ATXN2 expr inh, S2 tox, HepG2 tox)
O=C(O)CNC1c2ccccc2CSc2ccccc21 (stereo not drawn)	ALOX12 inh inconclusive
CN(C)C1C(=O)C(C(N)=O)=C(O)C2(O)C(=O)C3=C(O)c4c(O)cccc4C(C)(O)C3CC12 (stereo not drawn)	none (no result: ALOX12 inh)
FC(F)(F)c1ccc2c(c1)N(CCCN1CCN(CCCl)CC1)c1ccccc1S2	TGFb SMAD3 inh inconclusive, ATXN2 expr inh inconclusive, S2 tox inconclusive, ALOX12 inh inconclusive
Cc1ccc(C(=O)N2[C@H]3CC[C@@H]2c2cnc(-c4ccccc4)nc2C3)cn1	none (no result: TGFb SMAD3 inh, ATXN2 expr inh, S2 tox, HepG2 tox)
COc1ccc(-c2c(C#N)c(N)nc3c2c(=O)nc2sccn23)cc1OC	none (no result: TGFb SMAD3 inh, ATXN2 expr inh, S2 tox, HepG2 tox)

Screening data deposited in PubChem by National Center for Advancing Translational Sciences (NCATS).
